{
  "source": "PubChem BioAssay (NCATS)",
  "key": {"[1]": {"assay": "Viability qHTS for spleen associated tyrosine kinase inhibitor (SYKi) naive MV4-11 cells (AID 1963823); further: nearly all actives have a fitted effect of over 40% in size", "summary_of_the_method": "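Compounds were dispensed acoustically onto plates, MV4-11 cells (SYKi-naive) added at 500 per well, and plates incubated 72 hr at 37 C. CellTiter-Glo was added and luminescence measured after 10 min.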"}, "[2]": {"assay": "Viability qHTS for spleen associated tyrosine kinase inhibitor (SYKi) drug resistant MV4-11 cells (AID 1963824); further: nearly all actives have a fitted effect of over 35% in size", "summary_of_the_method": "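SYK-inhibitor-resistant MV4-11 AML cells were seeded at 500 per well onto compound and cultured 72 hours (37 °C, 5% CO2). CellTiter-Glo was then added, and after 10 min at room temperature, luminescence gave viability.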"}},
  "note": "Inconclusive results are not listed. Entries that show only a call come without a potency. Unmarked numbers belong to inactive results. Active and inactive are the calls of the source. The call rests on the fitted dose curve; in most records, active means well fitted cell-killing curve with a large enough effect; inconclusive means small, poorly fitted or top-dose-only effect, or effect the other way; inactive means no such curve, though single readings can be large or run the other way. Potency means the concentration at half of the fitted maximal effect.",
  "data": [
    {"compound": "COc1ccc(/C=C/C(=O)O[C@H]2[C@H](O[C@H]3[C@@H]4C=CO[C@@H](O[C@@H]5O[C@H](CO)[C@@H](O)[C@H](O)[C@H]5O)[C@@H]4[C@@]4(CO)O[C@@H]34)O[C@@H](C)[C@H](O)[C@H]2OC(C)=O)cc1", "values": [
      {"measurement": "Potency", "setting": "[1]", "result": "inactive"},
      {"measurement": "Potency", "setting": "[2]", "result": "inactive"}
    ]},
    {"compound": "CC(C)=CCc1cc(C(O)C2NC(=O)CNC(=O)C(Cc3c[nH]c4ccccc34)NC(=O)C3CCCN3C(=O)CNC(=O)C(C(C)C)NC(=O)CNC2=O)ccc1O", "note": "(stereo not drawn)", "values": [
      {"measurement": "viability (% of control)", "setting": "[1]", "result": "78.4% [at 9.25 µM]"},
      {"measurement": "viability, % of control", "setting": "[2]", "result": "92.7% [at 9.25 µM]"}
    ]},
    {"compound": "CC1NC(=O)C(Cc2c[nH]c3ccccc23)NC1=O", "note": "(stereo not drawn)", "values": [
      {"measurement": "Potency", "setting": "[1]", "result": "inactive"},
      {"measurement": "Potency", "setting": "[2]", "result": "inactive"}
    ]},
    {"compound": "CC(C)C1NC(=O)CNC(=O)C2CCCN2C(=O)C(Cc2c[nH]c3ccccc23)NC(=O)CNC(=O)C(C(O)c2ccc(O)cc2)NC(=O)CNC1=O", "note": "(stereo not drawn)", "values": [
      {"measurement": "Potency", "setting": "[1]", "result": "inactive"},
      {"measurement": "Potency", "setting": "[2]", "result": "inactive"}
    ]},
    {"compound": "C=CC(C)(CC/C=C(\\C)C(=O)OC)OC1OC(COC(=O)CC(C)(O)CC(=O)O)C(O)C(O)C1O", "note": "(stereo not drawn)", "values": [
      {"measurement": "Potency", "setting": "[1]", "result": "inactive"},
      {"measurement": "Potency", "setting": "[2]", "result": "inactive"}
    ]},
    {"compound": "C[C@H]1/C=C/C=C/C=C/C=C/C=C/[C@@H](O)[C@H](C(=O)O)[C@H](O)C[C@H](O)CCC[C@H](O)C[C@H](O)C[C@H](O)[C@@H](C)C(=O)O[C@@H]1C", "values": [
      {"measurement": "Potency", "setting": "[1]", "result": "inactive"},
      {"measurement": "Potency", "setting": "[2]", "result": "inactive"}
    ]},
    {"compound": "C/C1=C\\CC(C)(C)/C=C/C/C(C(=O)O)=C/CC1", "values": [
      {"measurement": "Potency", "setting": "[1]", "result": "23.1 µM (active)"},
      {"measurement": "Potency", "setting": "[2]", "result": "23.1 µM (active)"}
    ]},
    {"compound": "C[C@]1(CO)CCC[C@]2(C)C3=C(CCC12)COC3", "note": "(stereo partly drawn)", "values": [
      {"measurement": "Potency", "setting": "[1]", "result": "inactive"},
      {"measurement": "Potency", "setting": "[2]", "result": "inactive"}
    ]},
    {"compound": "CC1CCC2(C(=O)OC3OC(CO)C(O)C(O)C3O)CCC3(C)C(=CCC4C5(C)CCC(O)C(C)(CO)C5CCC43C)C2C1(C)O", "note": "(stereo not drawn)", "values": [
      {"measurement": "Potency", "setting": "[1]", "result": "inactive"},
      {"measurement": "Potency", "setting": "[2]", "result": "inactive"}
    ]}
  ]
}
